These results are taken from PubChem BioAssay (Tox21).

Where “and” joins values, the source holds several entries; their conditions need not be identical. Identical values can stand only once. Records with an inconclusive call do not appear. Where a call stands in place of a potency, no number is given. A structure can be active in one record and inactive in another. Calls of active or inactive are those of the source. Unless noted, the call rests on the fitted dose curve.

The nature of the first assay: qHTS assay to identify small molecule agonists of H2AX - cell viability counter screen (AID 1224847). Further: nearly all actives have a fitted effect of over 30% in size. Further: potency means the concentration at half of the fitted maximal effect. To be noted: CHO-K1 viability, CellTiter-Glo luminescence, 3 h; series mostly up to 154 µM. The method, boiled down: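 Counter-screen for viability: CellTiter-Glo ATP luminescence read after 3 h compound treatment (15-point titration, 0.76% DMSO final) of CHO-K1 cells at 37C, with 30 min room-temperature reagent incubation.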
A general note: Quantitative high-throughput screening tests each substance at several concentrations.
Turning to `O=C(O)c1cn(-c2ccc(F)cc2)c2cc(N3CCNCC3)c(F)cc2c1=O`, the Potency entry is “inactive”.
The same measure, in the same setting: the figure for `CCCCC(CC)COC(=O)CC(C(=O)OCC(CC)CCCC)S(=O)(=O)O` (centres undefined) is 86.4 µM (active) and 80 µM (active); for `NC(N)=Nc1nc(CSCC/C(N)=N/S(N)(=O)=O)cs1` it is “inactive”.
The same measure, in the same setting: the entry for `CCN1CCCC1CNC(=O)c1cc(S(=O)(=O)CC)c(N)cc1OC` (centres undefined) is “inactive”; for `OCC(CO)N[C@H]1C[C@](O)(CO)[C@@H](O)[C@H](O)[C@H]1O` it is “inactive”; for `CCCCCCCCCCCCCC[P+](CCCC)(CCCC)CCCC` it is 3.99 µM (active) and 31.8 µM (active).
Same read-out and setting: the entry for `CC(=O)N[C@@H](CS)C(=O)O` is “inactive”.
As to `c1cc(C(c2ccc(OCC3CO3)cc2)C(c2ccc(OCC3CO3)cc2)c2ccc(OCC3CO3)cc2)ccc1OCC1CO1` (centres undefined), the Potency entry was “inactive”.
On the same count and under the same terms, under `CCCC(=O)c1ccccc1` stands “inactive”.
On to `C=C(C)C1CC=C(C)C(OC(C)=O)C1` (centres undefined), for which the Potency result was “inactive”.
Same read-out and setting: under `CC(C)(C)NCC(O)COc1ccccc1OCC1CCCO1` (centres undefined) stands “inactive”.
For the compound `COC(=O)[C@H]1[C@H]2C[C@@H]3c4[nH]c5cc(OC)ccc5c4CCN3C[C@H]2C[C@@H](OC(=O)c2cc(OC)c(OC)c(OC)c2)[C@@H]1OC`, the Potency result was “inactive”.
Still for that read-out and setting: under `c1ccc2n[nH]nc2c1` stands “inactive”.
Still for that read-out and setting: under `CC(=O)OCCOCCOCCOC(C)=O` stands “inactive”; under `COC(=O)/C=C/c1ccccc1`, “inactive”; under `Oc1c(Cl)cc(Cl)c(Cl)c1Cc1c(O)c(Cl)cc(Cl)c1Cl`, 25.2 µM (active) and 40.1 µM (active).
Still for that read-out and setting: the entry for `Nc1nc2ccccc2[nH]1` is “inactive”; for `CCN(CC)C(=S)SSC(=S)N(CC)CC` it is “inactive”.
Regarding `NCCCCCC(=O)O`, the Potency entry is “inactive”.
Still for that read-out and setting: under `CC(C)(C)c1ccc(O)c(C(C)(C)C)c1` stands 89.4 µM (active); under `CCC(C)(C)C(=O)O[C@H]1C[C@@H](C)C=C2C=C[C@H](C)[C@H](CC[C@@H]3C[C@@H](O)CC(=O)O3)[C@H]21`, “inactive”.
Same read-out and setting: under `O=C(O)CCc1ccccc1` stands “inactive”; under `CC[C@H]1CN2CCc3cc(OC)c(OC)cc3[C@@H]2C[C@@H]1C[C@H]1NCCc2cc(OC)c(OC)cc21`, “inactive”; under `CC(C)CCOC(=O)c1ccc(N(C)C)cc1`, “inactive”.
On the same count and under the same terms, the entry for `Cc1cc(C2(c3cc(C)c(O)cc3C)OS(=O)(=O)c3ccccc32)c(C)cc1O` is “inactive”; for `CCOC(=O)C(C)C(C)=O` (centres undefined) it is “inactive”; for `CC(C)(C)c1cc(C(C)(C)C)c(O)c(C(C)(C)C)c1` it is 101 µM (active).
For the compound `CCC[C@H](N[C@@H](C)C(=O)N1[C@H](C(=O)O)C[C@@H]2CCCC[C@@H]21)C(=O)OCC`, the Potency entry was “inactive”.
Still for that read-out and setting: the entry for `O=c1n(CC2CO2)c(=O)n(CC2CO2)c(=O)n1CC1CO1` (centres undefined) is “inactive”.

The next assay in a line: qHTS assay to identify small molecule antagonists of the estrogen related receptor (ERR) signaling pathway from Tox21 library (AID 1224848; active means well fitted inhibition curve with a large enough effect in the repeat runs; further: nearly all actives have a fitted effect of over 50% in size; further: potency means the concentration at half of the fitted maximal effect). To be noted: ERR reporter cell line, luciferase antagonist mode, 18 h; series mostly up to 92.4 µM. In short, it runs like this: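 ERR reporter cell line (from NTP) seeded 2,000 cells/well, rested 6 h at 37 C/5% CO2, then pin-dosed with compounds in DMSO. After 18 h at 37 C, ONE-Glo added; luminescence read after 30 min at room temperature.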
Turning to `NC(N)=Nc1nc(CSCC/C(N)=N/S(N)(=O)=O)cs1`, the Potency entry is “inactive”.
Same read-out and setting: the entry for `CCN1CCCC1CNC(=O)c1cc(S(=O)(=O)CC)c(N)cc1OC` (centres undefined) is “inactive”; for `OCC(CO)N[C@H]1C[C@](O)(CO)[C@@H](O)[C@H](O)[C@H]1O` it is “inactive”.
As to `CC1COC(=O)O1` (centres undefined), the Potency result was “inactive”.
Still for that read-out and setting: the entry for `c1cc(C(c2ccc(OCC3CO3)cc2)C(c2ccc(OCC3CO3)cc2)c2ccc(OCC3CO3)cc2)ccc1OCC1CO1` (centres undefined) is “inactive”; for `NC(N)=NC(=O)Cc1c(Cl)cccc1Cl` it is “inactive”.
With `CCCC(=O)c1ccccc1`, the Potency entry was “inactive”.
Still for that read-out and setting: the entry for `C=C(C)C1CC=C(C)C(OC(C)=O)C1` (centres undefined) is “inactive”.
Still for that read-out and setting: under `CC(C)(C)NCC(O)COc1ccccc1OCC1CCCO1` (centres undefined) stands “inactive”; under `COC(=O)[C@H]1[C@H]2C[C@@H]3c4[nH]c5cc(OC)ccc5c4CCN3C[C@H]2C[C@@H](OC(=O)c2cc(OC)c(OC)c(OC)c2)[C@@H]1OC`, 24.3 µM (active) and 19.9 µM (active) and 26.6 µM (active).
Still for that read-out and setting: under `Oc1c(Cl)cc(Cl)c(Cl)c1Cc1c(O)c(Cl)cc(Cl)c1Cl` stands 3.05 µM (active) and 2.73 µM (active) and 3.35 µM (active).
In the case of `CCN(CC)C(=S)SSC(=S)N(CC)CC`, the Potency is 243 nM (active) and 55.8 nM (active) and 298 nM (active).
The same measure, in the same setting: the figure for `CC(C)(C)c1ccc(O)c(C(C)(C)C)c1` is 54.3 µM (active) and 61.1 µM (active); for `O=C(O)CCc1ccccc1` it is “inactive”; for `OCCN1CCNCC1` it is “inactive”.
Still for that read-out and setting: under `[Cl][In]([Cl])[Cl]` stands 34.4 µM (active); under `CC(C)CCOC(=O)c1ccc(N(C)C)cc1`, “inactive”.
On the same count and under the same terms, the figure for `Cc1cc(C2(c3cc(C)c(O)cc3C)OS(=O)(=O)c3ccccc32)c(C)cc1O` is 61.1 µM (active) and inactive.
Regarding `CCOC(=O)C(C)C(C)=O` (centres undefined), the Potency entry is “inactive”.
Still for that read-out and setting: the figure for `O=C1CC2(CCCC2)CC(=O)N1CCCCN1CCN(c2ncccn2)CC1` is 30.6 µM (active) and inactive.

The nature of the next assay: qHTS assay to identify small molecule agonists of the estrogen related receptor (ERR) signaling pathway from Tox21 library (AID 1224849). Further: nearly all actives have a fitted effect of over 15% in size. To be noted: ERR reporter cell line, ONE-Glo luciferase, 18 h; at 42.5 µM (top of the series). In short, it runs like this:
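Screening used an NTP-provided ERR luciferase cell line. Compounds in DMSO were added 6 h after seeding and left 18 h at 37 C before a 30 min ONE-Glo step and luminescence reading.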
Consider `NC(N)=Nc1nc(CSCC/C(N)=N/S(N)(=O)=O)cs1`, for which the activity change, positive = activation was 8.96% (inactive).
Still for that read-out and setting: under `CCN1CCCC1CNC(=O)c1cc(S(=O)(=O)CC)c(N)cc1OC` (centres undefined) stands 2.19% (inactive); under `OCC(CO)N[C@H]1C[C@](O)(CO)[C@@H](O)[C@H](O)[C@H]1O`, 2.44% (inactive).
Still for that read-out and setting: the figure for `NC(N)=NC(=O)Cc1c(Cl)cccc1Cl` is -1.99% (inactive); for `CC(C)(C)NCC(O)COc1ccccc1OCC1CCCO1` (centres undefined) it is 4.72% (inactive); for `COC(=O)[C@H]1[C@H]2C[C@@H]3c4[nH]c5cc(OC)ccc5c4CCN3C[C@H]2C[C@@H](OC(=O)c2cc(OC)c(OC)c(OC)c2)[C@@H]1OC` it is -35.9% (inactive).
The same measure, in the same setting: under `Oc1c(Cl)cc(Cl)c(Cl)c1Cc1c(O)c(Cl)cc(Cl)c1Cl` stands -49.7% (inactive).
As to `CCN(CC)C(=S)SSC(=S)N(CC)CC`, the activity change, positive = activation was -68.2% (inactive).
On the same count and under the same terms, the figure for `CC(C)CCOC(=O)c1ccc(N(C)C)cc1` is 81.2% (active); for `O=C1CC2(CCCC2)CC(=O)N1CCCCN1CCN(c2ncccn2)CC1` it is -12.4% (inactive).
